{"source": "PubChem BioAssay AID743354", "about": "(Broad Institute, 2014)", "note": "Measured potencies and affinities stand elsewhere. Calls of active or inactive are those of the source.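 Rule for the calls: active = cytotoxic signal drop with a fitted half-maximal concentration at most twice the top valid tested dose; inconclusive = flat fit with moderate signal loss, or poor fit quality; inactive = opposite effect, flat response, or potency beyond limit.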", "data": [{"experiment": "viability loss in HEK293 cells – cell-based, luminescence, dry powder, set 12, cytotoxicity control, dose response (AID 743354)", "conditions": "HEK293T viability, CellTiter-Glo ATP luminescence, 72 h; series mostly up to 26 µM; activity change, negative = cytotoxic: at the top concentration", "values": [{"smiles": "CC(=O)c1ccc(N2CCN(C(=O)c3ccc4c(c3)OCO4)[C@H](C)C2)cc1", "activity change, negative = cytotoxic": "-0.499% (inactive)"}, {"smiles": "COc1ccccc1C(=O)N1CCN(c2ccc(C(C)=O)cc2)CC1", "activity change, negative = cytotoxic": "-1.08% (inactive)"}, {"smiles": "CN1c2ccc(-c3cccc(F)c3)cc2[C@H]2[C@H](CCN2C(=O)Cc2cccnc2)[C@H]1CO", "activity change, negative = cytotoxic": "-0.157% (inactive)"}, {"smiles": "COC(=O)c1ccc(N2CCN(C(=O)c3ccc4c(c3)OCO4)CC2)cc1", "activity change, negative = cytotoxic": "1.03% (inactive)"}, {"smiles": "CC(=O)c1ccc(N2CCN(C(=O)c3ccccc3Cl)CC2)cc1", "activity change, negative = cytotoxic": "-1% (inactive)"}, {"smiles": "CN1c2ccc(-c3ccc(F)cc3)cc2[C@H]2[C@H](CCN2C(=O)Nc2ccc(F)cc2)[C@H]1CO", "activity change, negative = cytotoxic": "-6.51% (inactive)"}, {"smiles": "CN1c2ccc(-c3cccc(F)c3)cc2[C@@H]2[C@@H](CCN2C(=O)c2ccc3c(c2)OCO3)[C@@H]1CO", "activity change, negative = cytotoxic": "-1.34% (inactive)"}, {"smiles": "COc1cccc(NC(=O)N2CC[C@@H]3[C@@H](CO)N(C)c4ccc(-c5cccc(F)c5)cc4[C@@H]32)c1", "activity change, negative = cytotoxic": "-1.77% (inactive)"}, {"smiles": "CN1c2ccc(-c3cccc(F)c3)cc2[C@H]2[C@H](CCN2C(=O)Cc2ccccc2)[C@H]1CO", "activity change, negative = cytotoxic": "-7.06% [at 23.5 µM] (inactive)"}, {"smiles": "CN1c2ccc(-c3cccc(F)c3)cc2[C@H]2[C@H](CCN2C(=O)c2ccc3c(c2)OCO3)[C@@H]1CO", "activity change, negative = cytotoxic": "3.57% (inactive)"}, {"smiles": "COc1ccc(NC(=O)N2CC[C@@H]3[C@@H](CO)N(C)c4ccc(-c5ccc(F)cc5)cc4[C@@H]32)cc1", "activity change, negative = cytotoxic": "-1.74% (inactive)"}, {"smiles": "CN(C)C(=O)c1ccc(N2CCN(C(=O)c3ccc4c(c3)OCO4)CC2)cc1", "activity change, negative = cytotoxic": "-0.522% (inactive)"}, {"smiles": "CN1c2ccc(-c3cccc(F)c3)cc2[C@@H]2[C@@H](CCN2C(=O)c2ccc3c(c2)OCO3)[C@H]1CO", "activity change, negative = cytotoxic": "1.77% (inactive)"}, {"smiles": "CCCNC(=O)N1CC[C@@H]2[C@@H](CO)N(C)c3ccc(-c4ccc(F)cc4)cc3[C@@H]21", "activity change, negative = cytotoxic": "-1.65% (inactive)"}, {"smiles": "CN1c2ccc(-c3ccc(F)cc3)cc2[C@H]2[C@H](CCN2C(=O)Nc2cc(F)ccc2F)[C@H]1CO", "activity change, negative = cytotoxic": "-9.18% [at 23.5 µM] (inactive)"}, {"smiles": "CNC(=O)c1ccc(N2CCN(C(=O)c3ccc4c(c3)OCO4)CC2)cc1", "activity change, negative = cytotoxic": "-0.972% (inactive)"}, {"smiles": "COc1ccccc1NC(=O)N1CC[C@@H]2[C@@H](CO)N(C)c3ccc(-c4cccc(F)c4)cc3[C@@H]21", "activity change, negative = cytotoxic": "-4.14% [at 23.5 µM] (inactive)"}, {"smiles": "CC(=O)c1ccc(NCCNC(=O)c2ccc3c(c2)OCO3)cc1", "activity change, negative = cytotoxic": "-0.945% (inactive)"}, {"smiles": "COc1ccc(NC(=O)N2CC[C@@H]3[C@@H](CO)N(C)c4ccc(-c5cccc(F)c5)cc4[C@@H]32)cc1", "activity change, negative = cytotoxic": "1.8% (inactive)"}, {"smiles": "CC(=O)c1ccc(N2CCN(C(=O)c3ccc4c(c3)OCO4)CC2)cc1", "activity change, negative = cytotoxic": "-6.96% (inactive)"}, {"smiles": "CCC(=O)N1CC[C@@H]2[C@@H](CO)N(C)c3ccc(-c4ccc(F)cc4)cc3[C@@H]21", "activity change, negative = cytotoxic": "2.33% [at 23.5 µM] (inactive)"}, {"smiles": "CCCCCCCC(=O)N1CC[C@@H]2[C@@H](CO)N(C)c3ccc(-c4cccc(F)c4)cc3[C@@H]21", "activity change, negative = cytotoxic": "3.9% (inactive)"}, {"smiles": "COc1ccccc1NC(=O)N1CC[C@@H]2[C@@H](CO)N(C)c3ccc(-c4ccc(F)cc4)cc3[C@@H]21", "activity change, negative = cytotoxic": "-4.86% (inactive)"}, {"smiles": "CN1c2ccc(-c3cccc(F)c3)cc2[C@H]2[C@H](CCN2C(=O)CCCCCCC(=O)O)[C@H]1CO", "activity change, negative = cytotoxic": "-2.42% (inactive)"}, {"smiles": "CC(=O)c1ccc(N2CC3(CN(C(=O)c4ccc5c(c4)OCO5)C3)C2)cc1", "activity change, negative = cytotoxic": "3.16% (inactive)"}, {"smiles": "CN1c2ccc(-c3ccc(F)cc3)cc2[C@H]2[C@H](CCN2C(=O)Cc2cccnc2)[C@H]1CO", "activity change, negative = cytotoxic": "2.81% [at 23.5 µM] (inactive)"}, {"smiles": "CNS(=O)(=O)c1ccc(N2CCN(C(=O)c3ccc4c(c3)OCO4)CC2)cc1", "activity change, negative = cytotoxic": "1.42% (inactive)"}, {"smiles": "CN1c2ccc(-c3ccc(F)cc3)cc2[C@H]2[C@H](CCN2C(=O)Cc2ccccn2)[C@H]1CO", "activity change, negative = cytotoxic": "-0.802% (inactive)"}, {"smiles": "COCC(=O)N1CC[C@@H]2[C@@H](CO)N(C)c3ccc(-c4cccc(F)c4)cc3[C@@H]21", "activity change, negative = cytotoxic": "-6.94% (inactive)"}, {"smiles": "CC(C)NC(=O)N1CC[C@@H]2[C@@H](CO)N(C)c3ccc(-c4cccc(F)c4)cc3[C@@H]21", "activity change, negative = cytotoxic": "-2.92% (inactive)"}, {"smiles": "CC(C)NC(=O)N1CC[C@@H]2[C@@H](CO)N(C)c3ccc(-c4ccc(F)cc4)cc3[C@@H]21", "activity change, negative = cytotoxic": "-6.15% (inactive)"}, {"smiles": "CN1c2ccc(-c3cccc(F)c3)cc2[C@H]2[C@H](CCN2C(=O)Nc2ccccc2F)[C@H]1CO", "activity change, negative = cytotoxic": "-2.02% [at 23.5 µM] (inactive)"}]}]}
